What all share (test): NCI-60 one-dose screen, 48 h (100 = growth as untreated, 0 = no growth, -100 = all killed)
Experiment [1] has as its system HCT-15 colon. Particulars: 10 µM unless noted.
Experiment [2] concerns HT29 colon. The following applies: 10 µM unless noted.
Experiment [3] concerns SNB-75 CNS. The following applies: 10 µM unless noted.
Experiment [4] relates to SNB-19 CNS. Particulars: 10 µM unless noted.
Experiment [5] concerns U251 CNS. Particulars: 10 µM unless noted.
In experiment [6] the test system is PC-3 prostate. The following applies: 10 µM unless noted.
For experiment [7], the system named is SK-MEL-5 melanoma. The following applies: 10 µM unless noted.
The subject of experiment [8] is UACC-62 melanoma. Particulars: 10 µM unless noted.
In experiment [9] the test system is LOX IMVI melanoma. The following applies: 10 µM unless noted.
The subject of experiment [10] is SK-MEL-28 melanoma. The following applies: 10 µM unless noted.
Experiment [11] relates to SK-MEL-2 melanoma. Particulars: 10 µM unless noted.
For experiment [12], the system named is EKVX NSCLC. The following applies: 10 µM.
Experiment [13] deals with SN12C renal. The following applies: 10 µM unless noted.
For experiment [14], the system named is UO-31 renal. The following applies: 10 µM unless noted.
For experiment [15], the system named is TK-10 renal. Particulars: 10 µM unless noted.
The test system of experiment [16] is ACHN renal. Particulars: 10 µM unless noted.
Experiment [17] deals with CAKI-1 renal. Particulars: 10 µM unless noted.
For experiment [18], the system named is A498 renal. Particulars: 10 µM unless noted.
Experiment [19] has as its system MOLT-4 leukemia. Particulars: 10 µM unless noted.
The subject of experiment [20] is CCRF-CEM leukemia. The following applies: 10 µM.

SMILES strings stand for the structures. About 83,000 compounds went through this panel and 20% of them were active in at least one assay; those are over-represented in the sample as a whole.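 Single-concentration screen, 48 h exposure, 96-well plates. Endpoint: percent growth. Below 10 = active.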 Values without a mark were called inactive. Calls of active or inactive are those of the source.

On to `NCCCOc1cc(Cl)ccc1NC(=O)c1cc2ccccc2cc1OCCCN`, for which the growth was 4.32% (active) in experiment [1]; -91.3% (active) in [2]; -90.9% (active) in [3]; 34% in experiment [4]; -93.2% (active) in experiment [5]; -76.3% (active) in experiment [6]. The growth was -86.4% (active) in experiment [7]; 26.4% in experiment [8]; -81.3% (active) in experiment [9]; -96.5% (active) in experiment [10]; -93.9% (active) in [11]; -16.1% (active) in experiment [12]. For the same compound, the growth in experiment [13] is 19.7%; in experiment [14], 25%; in experiment [15], -97.4% (active); in experiment [16], -79% (active); in experiment [17] it was 59%; in [18], 2.33% (active). Besides, the growth in [19] was -52.3% (active).

Take `CCOC(=O)C1=NN(c2ccccc2)C2=NC(=O)/C(=C\c3cn(-c4ccccc4)nc3-c3cc4ccccc4o3)C(=O)N12`: the growth in experiment [1] was 101%; in experiment [2] it was 98%; in [3] it was 94.7%; in experiment [4], 89.5%; in experiment [5], 99.4%; in experiment [6], 88.2%. Moreover, the growth in experiment [7] is 94.3%; in experiment [8], 82.3%; in [9], 95.9%; in experiment [10] it was 110%; in experiment [11], 99.3%; in experiment [12] it was 90.2%. In addition, the growth in experiment [13] was 94.3%; in experiment [14] it was 68.5%; in [15], 161%; in experiment [16] it was 94.8%; in experiment [18], 112%; in [20], 95.8%. In addition, the growth in [19] was 96.3%.

With `COc1ccc(/C=C2\SC(=O)N(Cc3cc(=O)oc4ccc(OC)cc34)C2=O)cc1`, the growth was 89.9% in experiment [1]; 95.8% in experiment [2]; 74.3% in experiment [3]; 87% in experiment [4]; 98.9% in [5]; 93.1% in experiment [6]. In addition, the growth in experiment [7] was 87.4%; in [8], 66.3%; in [9] it was 85.7%; in experiment [10], 95.1%; in experiment [11], 99.9%; in experiment [12], 79.3%. The growth in experiment [13] is 90.7%; in experiment [14], 70.6%; in experiment [15], 97.8%; in [16], 92.7%; in experiment [18] it was 93.5%; in [20], 77.2%. The growth in experiment [19] was 85.1%.

In the case of `O=C(/C=C/c1c[nH]c2ccccc12)c1cc2ccccc2o1`, the growth in experiment [1] is 83.3%; in experiment [2], 98.9%; in experiment [3] it was 92%; in experiment [4], 96.2%; in experiment [5], 98.2%; in experiment [6] it was 75.6%. Moreover, the growth in experiment [7] was 102%; in experiment [8], 87.6%; in experiment [9] it was 91.7%; in experiment [10], 96.6%; in experiment [11], 105%; in experiment [12] it was 84.4%. The growth in [13] is 101%; in experiment [14] it was 60.2%; in experiment [15] it was 140%; in experiment [16] it was 103%; in experiment [18], 102%; in experiment [20], 36.3%. For the same compound, the growth in experiment [19] is 75.3%.

With `CCCCCCCCCc1cc[n+](CC(=O)c2ccc([N+](=O)[O-])cc2)cc1`, the growth in [1] was -18.2% (active); in [2], -52.1% (active); in [3], 23.9%; in experiment [4] it was 13.8%; in [5], 8.48% (active); in experiment [6], -0.775% (active). In addition, the growth in [7] was -77.8% (active); in [8], -6.32% (active); in experiment [9], -77.2% (active); in [10], 12.3%; in [11], -73.9% (active); in experiment [12], 11.1%. For the same compound, the growth was -2.2% (active) in experiment [13]; 35% in [14]; 48.4% in experiment [15]; 48.1% in [16]; 74.9% in experiment [17]; 1.62% (active) in [19].

On to `O=C1N/C(=N\c2nnc(-c3ccc(O)cc3)s2)S/C1=C\c1ccccc1O`, for which the growth is 93.3% in experiment [1]; 115% in [2]; 78.5% in experiment [3]; 93.8% in experiment [4]; 101% in experiment [5]; 87% in experiment [6]. Further, the growth in experiment [7] is 99.7%; in experiment [8], 97.6%; in experiment [9] it was 93%; in experiment [10] it was 106%; in experiment [11] it was 103%; in experiment [12] it was 101%. In addition, the growth is 93.2% in experiment [13]; 72.4% in [14]; 97.9% in experiment [15]; 97.8% in [16]; 107% in experiment [18]; 95.8% in experiment [20]. The growth in experiment [19] is 100%.

Consider `COc1cc(CNC(=O)CCCC/C=C/C(C)C)ccc1OCc1nnc(Nc2ccccc2F)o1`, for which the growth in [1] was 90.1%; in experiment [2], 89.9%; in experiment [3], 57.8%; in experiment [4], 58.6%; in [5], 84%; in experiment [6], 72.5%. Further, the growth in experiment [7] was 86.6%; in experiment [8] it was 65.5%; in [9] it was 83.4%; in [10], 85.2%; in experiment [11], 111%; in experiment [12], 77.1%. In addition, the growth in experiment [13] is 70.5%; in experiment [14] it was 52.8%; in experiment [15], 97.7%; in experiment [16] it was 56.1%; in experiment [18], 92.5%; in experiment [20] it was 83%. Further, the growth in experiment [19] is 82%.

These data come from PubChem BioAssay (NCI).
